Results taken from ChEMBL document CHEMBL3988442, “University of Dundee, Small-Polar-MMV Screening Library” (2021).
Among all 48,000 compounds or so, about 13,000 (27%) showed an effect of 50% or more. The list shows a part of the results.

Tested on: Wolbachia pipientis
Assay: Anti-Wolbachia Cell-Based Screen
Type: functional
Set-up: scale not given: in the data most compounds retested in dose-response had high values
Details: 5 µM

| Compound | Percent Effect |
| --- | --- |
| CC(C)(NS(C)(=O)=O)c1nc(-c2ccc(F)cc2Cl)no1 | 95.59% |
| CC(C)Cn1nc2ccc(S(=O)(=O)N3CCC(C)CC3)cn2c1=O | 132.8% |
| CN(CCc1ccccn1)C(=O)c1cnn(-c2ccccc2F)c1N | 110.9% |
| COC[C@]1(O)CCN(C(=O)c2cccc(CN(C)C)c2)CC1(C)C | 2.502% |
| COc1ccc(Oc2ncccc2NC(=O)N2CCOCC2C)cc1 (centres undefined) | -2.613% |
| O=C(c1cc(COc2ccc3c(c2)OCO3)[nH]n1)N1CCSCC1 | 4.191% |
| O=C(O)C(F)(F)F.O=C([C@H]1CC[C@@H]2[C@@H](CCN2C2CCOCC2)O1)N1CCOCC1 | 111.7% |
| COc1cccc(CN2CCCCC2c2n[nH]cc2-c2cc(C)no2)c1.Cl (centres undefined) | 78.4% |
| Cc1cccc(CN2CCN(Cc3ccccc3)CC(O)C2)n1 (centres undefined) | -8.122% |
| O=C(NC(Cc1ccsc1)c1nccs1)C1CCOCC1 (centres undefined) | -7.907% |
| COc1ccccc1CN1CCN(CCN2CCOC2=O)CC1 | -7.896% |
| CC(C)n1[nH]c(=O)c2c1NC(=O)CSC2C1CCCCC1 (centres undefined) | -15.8% |
| CCOCC1CCN(C(=O)Nc2ccc(-c3csnn3)cc2)C1 (centres undefined) | -10.06% |
| Cc1cc(NC(=O)NCCc2cscn2)nn1C | -10.8% |
| Cc1cc(C(=O)NCC(O)CN2CCCC2=O)ccc1F (centres undefined) | -5.14% |
| COCC(=O)Nc1ccccc1Sc1c(C)n[nH]c1C | -1.881% |
| O[C@@H]1C[C@@H](c2nc(Cc3ccccc3)no2)N(Cc2ccc(F)cc2)C1 | 5.892% |
| CNC(=O)CCOC(=O)c1cccc(-n2ccc(C(F)(F)F)n2)c1 | -14.03% |
| O=C(Nc1cccc(N2CCN(CC3CC3)CC2)c1)C1CCOC1 (centres undefined) | -7.118% |
| Cc1cccc(CNC(Cn2cncn2)c2ccccc2)c1C (centres undefined) | -43.08% |
| COCC(O)CN(C)c1ccnc2cc(F)ccc12 (centres undefined) | 83.56% |
| CSC(C)(C)CNC(=O)NCc1cccc(-n2cncn2)c1 | 2.602% |
| CN(C)C(=O)N1CCn2cc(CNC(=O)CC3CC3)nc2C1 | -12.44% |
| Cc1ccc(-c2ccnc(N3CCC4(CC3)CNC(=O)O4)n2)c(C)n1 | 5.789% |
| COc1cc(CNCc2c(C)nn(CC(C)C)c2N(C)C)ccn1 | 90.35% |
| Cc1cccc(-n2cc(C(=O)N3CCn4c(C)nnc4C3)nn2)c1 | 7.104% |
| Cc1nc(C(Cc2ccsc2)NC(=O)CCN2CCOCC2)sc1C (centres undefined) | 158.4% |

| Compound | Percent Effect |
| --- | --- |
| CCC(=O)Nc1cc(Br)cn(C)c1=O | 3.06% |
| COCCN1CCCC(O)(CN2CCN(c3ccncc3C)CC2)C1=O (centres undefined) | -3.963% |
| Cc1nc(-c2ccco2)ccc1C(=O)N1CCCC1Cn1cccn1 (centres undefined) | -3.884% |
| CN1CCN(Cc2cnc(S(=O)(=O)CC3CC3)n2CC2CCCO2)CC1 (centres undefined) | -10.61% |
| CC(C)Oc1ccc(CN2CCC(c3n[nH]c4ncccc34)CC2)cc1 | 97.82% |
| CC(C)CN(Cc1cnn(C)c1)C(=O)C1COc2ccccc2C1 (centres undefined) | -20.05% |
| COc1cccc(S(=O)(=O)N2CCN(C)[C@@H]3CS(=O)(=O)C[C@@H]32)c1 | 0.7716% |
| CC(C)c1nccn1C1CCCN(C(=O)c2ccc3nncn3c2)C1 (centres undefined) | 89.79% |
| Cc1cccc(N(CCC(N)=O)CC(=O)Nc2cc(Cl)ccc2Cl)c1 | -1.848% |
| CC(C(=O)N1CCOCC1)n1cncn1 (centres undefined) | 74.2% |
| Cc1noc(C)c1-c1n[nH]c2c1CN(S(=O)(=O)c1cccs1)CC2 | 16.83% |
| CN(CCc1nc(-c2cccc(Cl)c2)no1)CCn1cccn1 | 14.68% |
| Cc1ccc(C(=O)N2CC(C)(C)[C@@](C)(O)C2)cc1N1CCNC1=O | -5.477% |
| Cn1cccc1C(=O)N1CCC(c2nnc(Cn3ccnc3)n2C)CC1 | 89.43% |
| COc1ncccc1CNC(=O)c1c[nH]c(=O)c(Br)c1 | -2.261% |
| CN(C)C(=O)N1CC2(CCN(S(=O)(=O)C3CC3)CC2)c2ccccc21 | -5.03% |
| O=C(NCc1cccnc1)[C@@H]1C[C@H]2[C@H](CCN2c2ncccn2)O1.O=C(O)C(F)(F)F.O=C(O)C(F)(F)F | -20.81% |
| Cl.Cl.O=C(NCc1cncc2c1CCN(CC1CCOC1)C2)c1ccno1 (centres undefined) | 2.196% |
| O=C(O)C(F)(F)F.O=C([C@H]1CCS(=O)(=O)[C@@H]2CN(CCc3ccccc3)C[C@H]12)N1CCCC1 | -9.586% |
| COc1cccc2[nH]cc(CCNC(=O)N3CCOCC3C3CC3)c12 (centres undefined) | -14.93% |
| O=C1C[C@H]2CC[C@@H](CN1)N2C(=O)CCc1ccccc1 | 110.6% |
| Cc1c2ncn(CC(=O)c3ccccc3)c(=O)c2nn1C | 11.22% |
| O=C(NC1CC(=O)N(C2Cc3ccccc3C2)C1)c1ccoc1 (centres undefined) | -3.995% |
| Cn1ncc2c1C(COCC1CC1)CN(S(=O)(=O)C1CC1)C2 (centres undefined) | -3.815% |
| COCCNC(=O)C[C@@H]1COC[C@H]2CN(C(=O)COC)C[C@@H]12 | 99.69% |
| O=C(C1CC1)N1CCC(O)(CN2CCN(c3ccccc3)CC2)C1 (centres undefined) | 101.1% |
| Cc1cc(C(=O)N2CC[C@H]3[C@H](C[C@@H](CN4CCCC4)N3C)C2)c(C)o1.O=C(O)C(F)(F)F.O=C(O)C(F)(F)F | 132.6% |
